The values below come from the supplement of paper PMC3616981.

Compound in the experiment: CC(C)c1cccc(C(C)C)c1N1C(=O)c2ccc(O)cc2C1=O
In words: reporter fold induction vs vehicle; higher = higher reporter activity. Here is the method:
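Attagene multiplexed transcription-factor reporter assay (48 cis response elements and 25 trans nuclear-receptor constructs) treated with 5HPP-33 at 8 concentrations (0.091–200 µM). The response is fold induction of reporter activity relative to vehicle control. Cell line and time not stated in the paper; tested in ToxCast Phase II for this study.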

For the target STAT3_CIS, the reporter fold induction runs as follows: (0.091 µM) 1.05; (0.274 µM) 1; (0.823 µM) 0.995; (2.469 µM) 0.975; (7.407 µM) 0.977; (22.22 µM) 1.15. Further, the reporter fold induction was 1.02 (66.67 µM) and 0.913 (200 µM).

Take PPARd_TRANS: the reporter fold induction runs as follows: (0.091 µM) 1.05; (0.274 µM) 0.856; (0.823 µM) 0.9; (2.469 µM) 1.11; (7.407 µM) 0.953; (22.22 µM) 1.14. The reporter fold induction by setting is: (66.67 µM) 1.27; (200 µM) 1.45.

For SREBP_CIS, the reporter fold induction (0.091 µM) turned out to be 1.04; the reporter fold induction (0.274 µM) was determined as 0.954; the reporter fold induction (0.823 µM) came to 1.01; the reporter fold induction (2.469 µM) worked out at 0.996; the reporter fold induction (7.407 µM) was found to be 1.05; the reporter fold induction (22.22 µM) was found to be 0.976. Further, the reporter fold induction (66.67 µM) is 1.16 and the reporter fold induction (200 µM) worked out at 1.49.

As to Myb_CIS, the reporter fold induction was 0.995 (0.091 µM); 0.98 (0.274 µM); 1.02 (0.823 µM); 0.983 (2.469 µM); 0.998 (7.407 µM); 0.979 (22.22 µM). In addition, the reporter fold induction amounted to 1.03 (66.67 µM) and 1.13 (200 µM).

Consider ERa_TRANS, for which the reporter fold induction is, setting by setting: (0.091 µM) 1.72; (0.274 µM) 2.62; (0.823 µM) 4.32; (2.469 µM) 5.19; (7.407 µM) 4.48; (22.22 µM) 4.97. The reporter fold induction is 2.96 (66.67 µM) and 1.06 (200 µM).
